From PubChem BioAssay (NCATS)
Records with an inconclusive call do not appear. Active and inactive are the calls of the source. Calls follow the shape of the dose curve; as a rule, active = well fitted inhibition curve with a large enough effect; inconclusive = small, poorly fitted or top-dose-only effect; inactive = flat fitted curve, though single readings scatter.

Legend:
[1] = test system: CRL-7250; test: Cytotoxic Profiling of Annotated Libraries Using Quantitative High-Throughput Screening (AID 1296008); conditions: Five cell lines viability, CellTiter-Glo ATP luminescence, 48-72 h; max response: hits give low values; as to max response: % is scaled to controls: 0 for no effect and ±100 for the full control effect
Procedure, shortened: (§1)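 Compounds were pin-transferred onto cells and incubated 48 or 72 hr at 37 degree Celsius, 95% humidity. CellTiter-Glo was added, plates sat 10 min at room temperature, then ATP-coupled luminescence was imaged as the viability read-out.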

[2] = test system: HEK293; test: as above; conditions: Five cell lines viability, CellTiter-Glo ATP luminescence, 48-72 h; max response: hits give low values
Procedure, shortened: as §1

[3] = test system: NIH3T3; test: as above; conditions: Five cell lines viability, CellTiter-Glo ATP luminescence, 48-72 h; max response: hits give low values
Procedure, shortened: as §1

[4] = test system: MCC-13; test: qHTS assay to identify novel small-molecules to repurpose for Merkel cell carcinoma treatment (AID 1296009); conditions: MCC and control cell lines, CellTiter-Glo viability, 72 h; series mostly up to 46 µM
Procedure, shortened: (§2)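 Viability readout: ATP luminescence (CellTiter-Glo) after 72 hr drug exposure at 37 degree celsius. Dose-response format was 8 points for NPC and 11 points for MIPE; data normalized to in-plate controls.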

[5] = test system: MCC-26; test: as above; conditions: MCC and control cell lines, CellTiter-Glo viability, 72 h; series mostly up to 46 µM
Procedure, shortened: as §2

[6] = test system: HaCat; test: Cytotoxic Profiling of Annotated Libraries Using Quantitative High-Throughput Screening (AID 1296008); conditions: Five cell lines viability, CellTiter-Glo ATP luminescence, 48-72 h; max response: hits give low values; as to max response: % is scaled to controls: 0 for no effect and ±100 for the full control effect
Procedure, shortened: as §1

[7] = test system: KB-3-1; test: as above; conditions: Five cell lines viability, CellTiter-Glo ATP luminescence, 48-72 h; max response: hits give low values
Procedure, shortened: as §1

[8] = test system: HACAT; test: qHTS assay to identify novel small-molecules to repurpose for Merkel cell carcinoma treatment (AID 1296009); conditions: MCC and control cell lines, CellTiter-Glo viability, 72 h; at 44.8 µM (top of the series) unless noted
Procedure, shortened: as §2

[9] = test system: P93_24; test: qHTS profiling for inhibitors of Plasmodium falciparum proliferation (AID 504749); conditions: P. falciparum in erythrocytes, SYBR Green DNA, 72 h; series mostly up to 28.7 µM
Procedure, shortened: (§3)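 Quantitative HTS: compounds pinned into medium, infected erythrocytes added (0.3% parasitemia, 2.5% hematocrit), 72 h culture at 37 C under 5% CO2. Saponin/Triton lysis with SYBR Green I, overnight RT, then fluorescence read.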

[10] = test system: P94_40; test: as above; conditions: P. falciparum in erythrocytes, SYBR Green DNA, 72 h; series mostly up to 28.7 µM
Procedure, shortened: as §3

[11] = test system: PAD; test: as above; conditions: P. falciparum in erythrocytes, SYBR Green DNA, 72 h; series mostly up to 28.7 µM
Procedure, shortened: as §3

[12] = test system: PC15; test: as above; conditions: P. falciparum in erythrocytes, SYBR Green DNA, 72 h; series mostly up to 28.7 µM
Procedure, shortened: as §3

[13] = test system: PC26; test: as above; conditions: P. falciparum in erythrocytes, SYBR Green DNA, 72 h; series mostly up to 28.7 µM
Procedure, shortened: as §3

[14] = test system: SC27B; test: as above; conditions: P. falciparum in erythrocytes, SYBR Green DNA, 72 h; series mostly up to 28.7 µM
Procedure, shortened: as §3

[15] = test system: TAB109; test: as above; conditions: P. falciparum in erythrocytes, SYBR Green DNA, 72 h; series mostly up to 28.7 µM
Procedure, shortened: as §3

[16] = test system: TAB113; test: as above; conditions: P. falciparum in erythrocytes, SYBR Green DNA, 72 h; series mostly up to 28.7 µM
Procedure, shortened: as §3

[17] = test system: TAB165; test: as above; conditions: P. falciparum in erythrocytes, SYBR Green DNA, 72 h; series mostly up to 28.7 µM
Procedure, shortened: as §3

[18] = test system: W2; test: as above; conditions: P. falciparum in erythrocytes, SYBR Green DNA, 72 h; series mostly up to 28.7 µM
Procedure, shortened: as §3
Also: nearly all actives have a fitted effect of over 60% in size.
Potency is read from the fitted curve at half-maximal effect.

CCN(CC)CCN
inactive: max response [1] 3.12% | max response [2] 2.25% | max response [3] -0.486% | Potency [4] | Potency [5]

CCCCCCCCCCCC[N+](C)(C)Cc1ccccc1
active: Potency [1] 4.22 µM | Potency [2] 0.841 µM | Potency [6] 4.73 µM | Potency [3] 6.68 µM | Potency [5] 23.7 µM

COCCc1ccc(OCC2CO2)cc1 (stereo not drawn)
inactive: max response [1] 1.12% | max response [2] 1.88% | max response [3] -4.27% | Potency [4] | Potency [5]

COC(=O)c1c(Cl)c(Cl)c(C(=O)OC)c(Cl)c1Cl
inactive: max response [1] -7.84% | max response [2] -21.7% | max response [7] -7.26% | max response [3] -9.58% | Potency [4] | Potency [5]

O=C(O)Cc1ccccc1Oc1ccc(Cl)cc1Cl
inactive: max response [1] 1.12% | max response [2] 3.66% | outcome [7] | max response [3] -11.6% | Potency [4] | Potency [5]

CO[C@@H]1[C@@H](OC)[C@H](C)[C@@](O)(CC(=O)O)O[C@H]1[C@H](C)[C@H]1O[C@@]2(CC[C@@](C)([C@H]3CC[C@@](C)([C@@H]4O[C@@H]([C@H]5O[C@](C)(O)[C@H](C)C[C@@H]5C)C[C@@H]4OC4C[C@H](OC)[C@@H](OC)[C@H](C)O4)O3)O2)C[C@H](O)[C@H]1C (stereo partly drawn)
active: Potency [1] 0.944 µM | Potency [2] 0.237 µM | Potency [3] 6.68 µM | Potency [4] 2.99 µM

CCOC(=O)N1CCC(Nc2ccc(Cl)cc2N)CC1
inactive: max response [1] 2.37% | max response [2] -13.9% | max response [6] -14.7% | Potency [4] | Potency [5]

OCCc1ccccc1
inactive: max response [1] 4.7% | max response [2] -1.38% | max response [6] -14.1% | max response [3] -0.715% | Potency [4] | Potency [5]

C[C@H](CN1CCCC1)C(=O)c1ccc(C(F)(F)F)cc1
inactive: max response [1] 3.63% | max response [2] -20.1% | max response [7] 4.58% | max response [3] -14.5% | Potency [4]

CCNC(=O)NCCCOc1cccc(CN2CCCCC2)c1
inactive: max response [1] -12.2% | max response [2] -59.3% | max response [7] -12.8% | outcome [3] | Potency [4] | Potency [5]

CN(C)CCOC1=Cc2ccccc2Sc2ccc(Cl)cc21
inactive: max response [1] -2.09% | outcome [6] | max response [7] -15.8% | max response [3] -0.0906% | outcome [8] | Potency [4] | Potency [5]

CCCCC(=O)OCC(=O)[C@H]1[C@H](C)C[C@H]2[C@@H]3C[C@H](F)C4=CC(=O)C=C[C@]4(C)[C@@]3(F)[C@@H](O)C[C@@]21C
inactive: max response [1] -1.6% | max response [6] 1.04% | max response [7] -3.44% | max response [3] -6.1% | Potency [4] | Potency [5]

Cc1ccc(CCn2c3c(c4cc(Cl)ccc42)CN(C)CC3)cn1
inactive: max response [1] -3.39% | outcome [6] | max response [3] 0.803% | outcome [8] | Potency [4] | Potency [5]

O=C(NO)c1ccccc1
inactive: max response [1] -19.7% | max response [6] 4.14% | max response [7] -12.1% | max response [3] -4.92% | Potency [4] | Potency [5]

CCC(CN)=C(c1ccccc1)c1ccccc1
inactive: outcome [1] | max response [6] 1.4% | outcome [3] | Potency [4] | Potency [5]

O=C(OCCN1CCOCC1)c1cccnc1Nc1cccc(C(F)(F)F)c1
inactive: max response [1] -4.59% | outcome [6] | max response [3] -0.363% | outcome [8] | Potency [4] | Potency [5]

c1ccc(C(O[C@H]2CCCN(CCc3ccc4c(c3)OCO4)C2)c2ccccc2)cc1
inactive: max response [1] -1.12% | max response [6] 0.583% | max response [7] -8.06% | max response [3] -0.771% | Potency [4] | Potency [5]

CCCCCCCCCCCCCCCC[n+]1ccccc1
active: Potency [9] 7.94 µM | Potency [10] 8.91 µM | Potency [11] 12.6 µM | Potency [12] 10 µM | Potency [13] 12 µM | Potency [14] 10 µM | Potency [15] 8.91 µM | Potency [16] 5.01 µM | Potency [17] 4.47 µM | Potency [18] 1.51 µM | Potency [1] 1.5 µM | Potency [6] 5.96 µM | Potency [7] 14.6 µM | Potency [3] 16.8 µM | Potency [4] 11.9 µM

O=C1NC(=O)/C(=C/c2ccc3c(c2)OC(F)(F)O3)S1
inactive: max response [1] 4.23% | max response [6] -3.64% | max response [3] -4.12%

CN(C)[C@@H]1C(=O)C(C(N)=O)=C(O)[C@@]2(O)C(=O)C3=C(O)c4c(O)cccc4C[C@H]3C[C@@H]12
inactive: max response [1] -0.669% | max response [6] -5.74% | max response [3] 1.19% | Potency [4]

CC1CCCCN1CCCOC(=O)c1ccc(OC2CCCCC2)cc1 (stereo not drawn)
inactive: max response [1] -16.2% | outcome [6] | max response [3] -13.4% | outcome [8] | Potency [4] | Potency [5]
